Most compounds without a hit are left out; they make up all but 9% or so of the library.
BAZ2B block = inhibitors of human BAZ2B bromodomain. 360,000 compounds, 4.4% hits. AlphaScreen BAZ2B-H3K14Ac peptide displacement. Potency, µM (series often up to 114 µM), actives largely listed as inhibitors. Q9UIF8; note: nearly all actives have a fitted effect of over 60% in size
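Complex of BAZ2B and biotin-H3K14Ac (50 nM apiece) forms over 30 min at RT, then faces library compounds up to 110 uM for another 30 min; AlphaScreen beads added, 20 min dark incubation, luminescence read.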
PLK1 PBD inh = blocks phosphopeptide binding to human PLK1 polo-box domain; Plk1 PBD binding of FITC phosphopeptide, fluorescence polarization; Potency, µM, usual class: inhibitors; 360,000 compounds, 2.8% hits; note: series mostly up to about 57 µM; nearly all actives have a fitted effect of over 65% in size
ALOX12 inh = inhibitors of human 12S-lipoxygenase ALOX12; purified 12hLO, xylenol orange hydroperoxide absorbance; 580,000 compounds, 1.1% hits; AID 1671190; Potency, µM (top dose mostly 108 µM), actives largely listed as inhibitors; P18054
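Purified human 12hLO at 150 nM in 25 mM Hepes, 0.01% Triton X-100, pH 7.0, preincubated 15 min at room temperature with compound. Reaction started with 40 uM arachidonic acid, 30 min at room temperature. Hydroperoxide measured by Fe-xylenol orange, 573/405 nm absorbance ratio.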
JMJD2A Tudor = blocks the human JMJD2A Tudor domain; AID 504339; Potency, µM (series often up to 114 µM), usual class: inhibitors; AlphaScreen JMJD2A-Tudor / H3K4me3 peptide binding; 390,000 compounds, 4.4% hits; note: nearly all actives have a fitted effect of over 50% in size
HP1b chromo inh = inhibitors of HP1-beta chromodomain binding to methylated histone tails; P83916; AlphaScreen HP1-beta / biotin-H3K9me3 peptide binding; Potency, µM (highest dose often 114 µM), usual class: inhibitors; 390,000 compounds, 0.56% hits; note: nearly all actives have a fitted effect of over 70% in size
Target sequence (P83916 whole entry, looked up): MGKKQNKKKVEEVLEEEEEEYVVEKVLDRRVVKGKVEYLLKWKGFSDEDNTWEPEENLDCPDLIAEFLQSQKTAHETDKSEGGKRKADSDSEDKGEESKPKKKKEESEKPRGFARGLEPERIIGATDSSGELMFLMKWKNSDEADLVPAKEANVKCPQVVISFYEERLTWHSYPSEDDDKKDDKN
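Compound inhibition of the preformed complex between 50 nM HP1-beta and 50 nM biotinylated H3K9me3 peptide was read by AlphaScreen. Buffer was PBS pH 7.4 with 0.01% Tween-20. Incubations ran 30 min at room temperature, with 10 ug/mL donor/acceptor beads.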
G9a inh = blocks human histone lysine methyltransferase G9a; 350,000 compounds, 8.8% hits; Potency, µM (titrated, usually from 102 µM), actives largely listed as inhibitors; Q96KQ7; AID 504332; G9a H3K9 monomethylation, AlphaScreen, 2 h; note: nearly all actives have a fitted effect of over 75% in size
Target sequence (Q96KQ7 913-1193 limits assumed): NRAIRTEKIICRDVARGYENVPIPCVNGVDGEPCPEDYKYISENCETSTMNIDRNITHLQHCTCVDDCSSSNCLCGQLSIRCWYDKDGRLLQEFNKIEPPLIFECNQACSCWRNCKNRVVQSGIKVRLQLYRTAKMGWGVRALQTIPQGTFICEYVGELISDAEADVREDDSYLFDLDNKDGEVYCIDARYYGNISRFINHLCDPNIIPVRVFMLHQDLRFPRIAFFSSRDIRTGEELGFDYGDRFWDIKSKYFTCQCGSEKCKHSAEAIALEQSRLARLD
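Compounds were preincubated with 20 nM G9a for 15 min, after which biotinylated H3K9 peptide (500 nM) and SAM (20 uM) started a 2 h room-temperature reaction. Monomethylated product was quantified by antibody-based AlphaScreen chemiluminescence.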
Numbers stand for hits; i = inactive; ? = inconclusive; nt = no result given; [ ] = another dose, or the depositor's remark. Calls come from the whole dose curve; as a rule, active = well fitted curve in the direction sought with a large enough effect; inconclusive = small, poorly fitted or top-dose-only effect, or another doubt; inactive = no such curve, though single readings can be large; an effect the other way counts as inactive or inconclusive.

SMILES	BAZ2B block	PLK1 PBD inh	ALOX12 inh	JMJD2A Tudor	HP1b chromo inh	G9a inh
Brc1cccc(C2Nc3cccc4cccc(c34)N2)c1	?	?	i	i	i	35µM
COc1ccc(Cc2nnc(Cl)c3ccccc23)cc1OC	i	i	i	i	i	50µM
COc1ccc(C(=O)NNC(=O)C(=O)Nc2ccc(C)c(Cl)c2)cc1	i	27µM	i	?	i	i
CCc1ccc(CN(C(=O)c2cccs2)C2CCS(=O)(=O)C2)cc1 (stereo not given)	i	i	i	i	i	i
COc1nccnc1NS(=O)(=O)c1ccc(NC(=S)NC(=O)c2ccc(F)cc2)cc1	i	i	35µM	i	i	?
Cc1nc(Cl)cc(N/N=C/c2ccc(O)cc2O)n1	35µM	i	i	?	i	?
CSc1nc(O)c(C(c2cccc([N+](=O)[O-])c2)c2c(O)nc(SC)[nH]c2=O)c(=O)[nH]1	?	i	?	i	i	28µM
Cc1cc(O)c(C(C)C)cc1N=Cc1cc([N+](=O)[O-])ccc1O	i	i	?	i	i	nt
O=C1C(=O)N(Cc2ccccc2)C(=O)N1CCN1C(=O)c2ccccc2C1=O	i	i	i	i	i	i
Cc1onc(-c2ccccc2)c1C(=O)NCc1ccc2c(c1)OCO2	?	i	i	i	i	?
CCCNC(=O)OCc1cccnc1Sc1ccc(C)cc1	i	27µM	i	45µM	i	i
CC(C)N1C(=S)N(Cc2ccco2)C(=O)C1CC(=O)Nc1ccccc1 (stereo not given)	?	i	?	i	i	50µM
CN(Cc1ccco1)S(=O)(=O)c1cc(F)ccc1CN1C(=O)c2cccnc2C1=O	?	i	?	i	i	i
Cc1onc(-c2ccccc2)c1C(=O)Nc1sc2c(c1C#N)CCC(C)C2 (stereo not given)	i	i	i	i	i	?
CC(=O)c1cc2c(cc1NC(=O)CCCC(=O)O)OCO2	i	i	i	i	i	i
CCCN1C2CCCC1CC(NC(=S)Nc1cccc(C)c1)C2 (stereo not given)	i	i	i	i	i	i
CC1(NC(=S)Nc2ccc(NC(=S)NC3(C)CCS(=O)(=O)C3)cc2)CCS(=O)(=O)C1 (stereo not given)	i	i	i	i	i	nt
C/C(=N/Nc1ccc([N+](=O)[O-])cc1)c1ccncc1	nt	nt	35µM	nt	nt	nt
O=C(CSc1nnc(-c2ccccc2O)o1)N1CCCCC1	i	i	i	i	i	10µM
Cc1ccc(NS(=O)(=O)N2CCOCC2)cc1Cl	i	i	i	i	i	i
O=C(C1=C(O)C(=O)N(CCN2CCOCC2)C1c1cccc(Br)c1)c1cc2ccccc2o1 (stereo not given)	i	i	?	i	i	i[0.0925 µM]
COc1cccc(OC)c1C(=O)Nc1cccc(-c2nc3ccccc3o2)c1	nt	nt	i	nt	nt	nt
COc1ccc(F)cc1C(=O)C1CCCN(Cc2cccn2-c2cccnc2)C1 (stereo not given)	?	i	i	?	i	nt
C/C=C/Cn1c(N(C)Cc2ccccc2)nc2c1c(=O)[nH]c(=O)n2C	i	i	i	i	i	50µM
O=C(NCc1ccccc1F)c1cc(=O)[nH]c2ccccc12	i	i	i	i	i	i
SMILES	BAZ2B block	PLK1 PBD inh	ALOX12 inh	JMJD2A Tudor	HP1b chromo inh	G9a inh
COc1cc(Br)c(-c2sc(Nc3ccccc3)n[n+]2-c2ccc(F)cc2)cc1OC	?	i	?	79µM	i	?
COc1ccc(Nc2ccc(C(F)(F)F)cc2[N+](=O)[O-])cn1	40µM	i	?	56µM	?	?
O=[N+]([O-])c1cccc(S(=O)(=O)Nc2ccc(S(=O)(=O)N3CCCC3)cc2)c1	nt	i	i	i	i	nt
Cc1cccc(CNc2nc3cnc(-c4cccc(F)c4)cc3n2C)c1	nt	nt	i	nt	nt	nt
Cc1nn(Cc2ccc(C(=O)Nc3nccs3)cc2)c(C)c1Cl	i	i	i	i	i	45µM
Cc1cc(=O)[nH]c(-n2ncc(C#N)c2N)n1	nt	i	i	1.6µM	i	2.8µM
COc1c2ccoc2nc2c(OC)c(OC[C@H](O)C(C)(C)O)ccc12	nt	nt	nt	nt	nt	i[21.5 µM]
CN(C)c1ccc(Nc2nc(N)c([N+](=O)[O-])c(N3CCOCC3)n2)cc1	35µM	i	i	?	?	7.1µM
COc1ccc(-c2cc(OC(=O)c3cccc(Cl)c3)c3c(C)oc(C)c3c(=O)c2)cc1OC	50µM	nt	?	?	i	?
CCc1cc2c(cc3c(=O)n(CC(=O)N4CCC(C)CC4)nc(CC)n32)s1	i	nt	i	i	i	i
C=CCc1cccc2cc(C(=O)Nc3ccccc3C(=O)O)c(=O)oc12	50µM	12µM	?	i	i	13µM
CN1CCN(CC(=O)Nc2cc(N(C)C)nc3ccccc23)CC1	?	i	i	i	i	50.1µM
Cc1ccc(-n2c(C3CCN(C(=O)COc4ccc(F)cc4)CC3)n[nH]c2=O)cc1	nt	nt	45µM	nt	nt	nt
COc1ccc(N=Cc2c(O)ccc3ccccc23)cc1	i	i	?	i	i	0.79µM
Cc1cnc(=O)[nH]c1SCc1ccc(C(F)(F)F)cc1	i	i	i	i	i	i
COc1ccc(C(=O)Nc2nccs2)cc1[N+](=O)[O-]	i	i	i	i	i	?
O=C(CSc1nc2ccccc2c(=O)n1-c1ccccc1)N1CCN(CCO)CC1	i	i	i	i	i	i
COc1ccc(S(=O)(=O)n2ccc(C)n2)cc1C	i	i	i	i	i	i
CCCCOc1ccc(S(=O)(=O)n2nc(C)c(S(=O)(=O)N3CCC(C)CC3)c2C)cc1	i	nt	i	i	i	i
COC(=O)c1cc(C)nc2c1C(=O)C(=O)C=C2N1CCOCC1	50µM	i	?	i	i	45µM
CCOc1ccc(C(=O)NCC(=O)OCc2cc(C(C)=O)ccc2OC)cc1	i	?	i	i	i	45µM
COCCCN1C(=O)C(O)=C(C(=O)c2ccco2)C1c1ccccc1 (stereo not given)	?	i	?	50µM	i	i[12.7 µM]
Cn1c(CBr)c(C(=O)c2ccc([N+](=O)[O-])cc2)c(=O)n(C)c1=O	i	i	?	i	i	28µM
O=C(C1CC1)N1CCN(c2ccc(O)cc2)CC1	i	i	?	79.4µM	?	25.1µM
Cc1ccc2c(c1)c(C)c(C)n2CC(O)Cn1nnc2ccccc21 (stereo not given)	?	i	i	?	?	?
COc1ccc(Cc2nnc(Nc3ccccc3)s2)cc1Br	i	i	i	i	i	i

Screens: PubChem BioAssay, National Center for Advancing Translational Sciences (NCATS)
